Measurements: article PMC11006913
Positions count from the first letter of the chain named.

Key:
Experiment in all cases: PBM; 200 nM protein, PBS
Conditions in all cases: dsDNA, one strand shown
[1] = molecular target: T1, SIX6 (Homo sapiens, UniProt O95475 114-200, L167I)
T1 sequence: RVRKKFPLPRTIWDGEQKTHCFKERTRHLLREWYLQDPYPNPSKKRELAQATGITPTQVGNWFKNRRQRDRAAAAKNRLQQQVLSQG

[2] = molecular target: T2, SIX6 (Homo sapiens, UniProt O95475 114-200, L143V)
T2 sequence: T1 sequence with L30V, I54L

[3] = molecular target: T3, SIX6 (Homo sapiens, UniProt O95475 114-200, H141N)
T3 sequence: T1 sequence with H28N, I54L

[4] = molecular target: T4, SIX6 (Homo sapiens, UniProt O95475 114-200, T165P)
T4 sequence: T1 sequence with T52P, I54L

[5] = molecular target: T5, SIX6 (Homo sapiens, UniProt O95475 114-200, L167M)
T5 sequence: T1 sequence with I54M

[6] = molecular target: T6, SIX6 (Homo sapiens, UniProt O95475 114-200, L143M)
T6 sequence: T1 sequence with L30M, I54L

[7] = molecular target: T7, SIX6 (Homo sapiens, UniProt O95475 114-200, L143I)
T7 sequence: T1 sequence with L30I, I54L

[8] = molecular target: T8, SIX6 (Homo sapiens, UniProt O95475 114-200, T165G)
T8 sequence: T1 sequence with T52G, I54L

[9] = molecular target: T9, SIX6 (Homo sapiens, UniProt O95475 114-200, T139Q)
T9 sequence: T1 sequence with T26Q, I54L

[10] = molecular target: T10, SIX6 (Homo sapiens, UniProt O95475 114-200, T165A)
T10 sequence: T1 sequence with T52A, I54L

[11] = molecular target: T11, SIX6 (Homo sapiens, UniProt O95475 114-200, L167V)
T11 sequence: T1 sequence with I54V

[12] = molecular target: T12, SIX6 (Homo sapiens, UniProt O95475 114-200)
T12 sequence: T1 sequence with I54L

[13] = molecular target: T13, SIX6 (Homo sapiens, UniProt O95475 114-200, T165I)
T13 sequence: T1 sequence with T52I, I54L

Row | Sequence | binding signal [1] | binding signal [2] | binding signal [3] | binding signal [4] | binding signal [5] | binding signal [6] | binding signal [7] | binding signal [8] | binding signal [9] | binding signal [10] | binding signal [11] | binding signal [12] | binding signal [13]
1 | ATATCATG | 11.1 upbm affinity estimate (log intensity, higher = more binding, comparable within an allelic series) | 10.4 upbm affinity estimate (log intensity, higher = more binding, comparable within an allelic series) | 11.1 upbm affinity estimate (log intensity, higher = more binding, comparable within an allelic series) | 9.92 upbm affinity estimate (log intensity, higher = more binding, comparable within an allelic series) | 10.8 upbm affinity estimate (log intensity, higher = more binding, comparable within an allelic series) | 10.9 upbm affinity estimate (log intensity, higher = more binding, comparable within an allelic series) | 10.4 upbm affinity estimate (log intensity, higher = more binding, comparable within an allelic series) | 11.1 upbm affinity estimate (log intensity, higher = more binding, comparable within an allelic series) | 11.2 upbm affinity estimate (log intensity, higher = more binding, comparable within an allelic series) | 11 upbm affinity estimate (log intensity, higher = more binding, comparable within an allelic series) | 11 upbm affinity estimate (log intensity, higher = more binding, comparable within an allelic series) | 11 upbm affinity estimate (log intensity, higher = more binding, comparable within an allelic series) | 11 upbm affinity estimate (log intensity, higher = more binding, comparable within an allelic series)
2 | CGCGCTCC | 8.99 upbm affinity estimate (log intensity, higher = more binding, comparable within an allelic series) | 8.9 upbm affinity estimate (log intensity, higher = more binding, comparable within an allelic series) | 8.83 upbm affinity estimate (log intensity, higher = more binding, comparable within an allelic series) | 9.01 upbm affinity estimate (log intensity, higher = more binding, comparable within an allelic series) | 8.97 upbm affinity estimate (log intensity, higher = more binding, comparable within an allelic series) | 9.06 upbm affinity estimate (log intensity, higher = more binding, comparable within an allelic series) | 8.97 upbm affinity estimate (log intensity, higher = more binding, comparable within an allelic series) | 8.86 upbm affinity estimate (log intensity, higher = more binding, comparable within an allelic series) | 9.04 upbm affinity estimate (log intensity, higher = more binding, comparable within an allelic series) | 8.97 upbm affinity estimate (log intensity, higher = more binding, comparable within an allelic series) | 8.93 upbm affinity estimate (log intensity, higher = more binding, comparable within an allelic series) | 8.91 upbm affinity estimate (log intensity, higher = more binding, comparable within an allelic series) | 8.89 upbm affinity estimate (log intensity, higher = more binding, comparable within an allelic series)
3 | GATATCCC | 11.1 upbm affinity estimate (log intensity, higher = more binding, comparable within an allelic series) | 10.2 upbm affinity estimate (log intensity, higher = more binding, comparable within an allelic series) | 11.1 upbm affinity estimate (log intensity, higher = more binding, comparable within an allelic series) | 9.49 upbm affinity estimate (log intensity, higher = more binding, comparable within an allelic series) | 10.8 upbm affinity estimate (log intensity, higher = more binding, comparable within an allelic series) | 11 upbm affinity estimate (log intensity, higher = more binding, comparable within an allelic series) | 10.2 upbm affinity estimate (log intensity, higher = more binding, comparable within an allelic series) | 11.2 upbm affinity estimate (log intensity, higher = more binding, comparable within an allelic series) | 11.1 upbm affinity estimate (log intensity, higher = more binding, comparable within an allelic series) | 11 upbm affinity estimate (log intensity, higher = more binding, comparable within an allelic series) | 11 upbm affinity estimate (log intensity, higher = more binding, comparable within an allelic series) | 11 upbm affinity estimate (log intensity, higher = more binding, comparable within an allelic series) | 11 upbm affinity estimate (log intensity, higher = more binding, comparable within an allelic series)
4 | TATCATCA | 10.9 upbm affinity estimate (log intensity, higher = more binding, comparable within an allelic series) | 10.3 upbm affinity estimate (log intensity, higher = more binding, comparable within an allelic series) | 10.8 upbm affinity estimate (log intensity, higher = more binding, comparable within an allelic series) | 9.94 upbm affinity estimate (log intensity, higher = more binding, comparable within an allelic series) | 10.5 upbm affinity estimate (log intensity, higher = more binding, comparable within an allelic series) | 10.8 upbm affinity estimate (log intensity, higher = more binding, comparable within an allelic series) | 10.2 upbm affinity estimate (log intensity, higher = more binding, comparable within an allelic series) | 10.8 upbm affinity estimate (log intensity, higher = more binding, comparable within an allelic series) | 10.9 upbm affinity estimate (log intensity, higher = more binding, comparable within an allelic series) | 10.8 upbm affinity estimate (log intensity, higher = more binding, comparable within an allelic series) | 10.6 upbm affinity estimate (log intensity, higher = more binding, comparable within an allelic series) | 10.7 upbm affinity estimate (log intensity, higher = more binding, comparable within an allelic series) | 10.7 upbm affinity estimate (log intensity, higher = more binding, comparable within an allelic series)
